The values below come from PubChem BioAssay.

The test system of assay [1] is Human papillomavirus type 1a protein E7 (residues 44-93). The assay can be described thus: small molecules binding HPV E7 44-93 – biochemical, small-molecule microarray, residues 44-93, 635 nm fluorescence, primary screen (AID 1108).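 Further: E7 fragment applied at 1 µg/mL in TBST for 1 h at 4 C; score combines spot fluorescence with its signal to noise ratio.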 The note with it: fluorescence 635 nm, higher = more signal.
Assay [2] is described as follows: hepatitis C replication reporter changes, two-sided – Huh7 cells, luciferase reporter, HCV replication inhibitor project, primary screen (AID 1109).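 Further: huh7 hepatoma cells harbouring a luciferase neomycin HCV replicon reporter; luciferase luminescence as measure of HCV replicon replication; test concentration not given here.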 Particulars: Huh7 HCV replicon luciferase reporter, 48 h; higher = more signal.
Assay [3] has as its target Left-right determination factor 2 (Homo sapiens) (UniProt O00292). The assay can be described thus: small molecules binding LEFTY2 protein – biochemical, small-molecule microarray, 635 nm fluorescence scan, primary screen (AID 1110). Particulars: higher = more signal.
Assay [4] concerns the target Calmodulin-1 (Homo sapiens) (UniProt P0DP23). Nature of the assay: small molecules binding calmodulin-1 with EGTA – biochemical, small-molecule microarray, Cy5-labelled CALM1, profiling panel (AID 1111).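 Further: labelled calmodulin applied in Tris saline Tween buffer holding calcium plus EGTA and DTT.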 Particulars: Cy5-CALM1 binding fluorescence, higher = more signal.
Assay [5] has the same target. The assay can be described thus: small molecules binding Ca-loaded calmodulin-1 – biochemical, small-molecule microarray, Cy5-labelled CALM1, plus calcium, artefact control for SMM control-protein annotation, profiling panel (AID 1112).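 Further: score merges spot fluorescence with signal to noise from triplicate slides.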 The note with it: Cy5-CALM1 binding fluorescence, higher = more signal.
Assay [6] is described as follows: probe aWnt5a binding to arrayed compounds – biochemical, biotinylated probe, 635/667 nm fluorescence, primary screen (AID 1113).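 Further: score merges 667 nm fluorescence intensity with signal-to-noise per printed feature.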 The note with it: small-molecule microarray, higher = more signal.
The nature of assay [7]: probe aShh binding to arrayed compounds – biochemical, biotinylated probe, 635/667 nm fluorescence, primary screen (AID 1114).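 Further: probe is biotin-labelled aShh protein from a stem cell growth factor screen; measures binding of labelled protein to compounds printed on the slide; score merges feature fluorescence at 667 nm with signal-to-noise.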 Particulars: small-molecule microarray, higher = more signal.
The nature of assay [8]: probe aNog binding to arrayed compounds – biochemical, biotinylated probe, 635/667 nm fluorescence, primary screen (AID 1115).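 Further: probe is biotinylated aNog protein used at 0.15 µg/mL for 1 h at 4 C; z-score combines 667 nm fluorescence of each spot with its signal to noise.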 The note with it: small-molecule microarray, higher = more signal.
Assay [9] deals with Torsin-1A-interacting protein 1 (Homo sapiens) (UniProt Q5JTV8). Nature of the assay: compound microarray binding of lysate hLAP1 – cell lysate, small-molecule microarray, COS7 lysate, 635/667 nm fluorescence, primary screen (AID 1116). The note with it: 635 nm fluorescence, higher = more signal.
Chain of Torsin-1A-interacting protein 1 (Homo sapiens) (Q5JTV8 whole entry, looked up): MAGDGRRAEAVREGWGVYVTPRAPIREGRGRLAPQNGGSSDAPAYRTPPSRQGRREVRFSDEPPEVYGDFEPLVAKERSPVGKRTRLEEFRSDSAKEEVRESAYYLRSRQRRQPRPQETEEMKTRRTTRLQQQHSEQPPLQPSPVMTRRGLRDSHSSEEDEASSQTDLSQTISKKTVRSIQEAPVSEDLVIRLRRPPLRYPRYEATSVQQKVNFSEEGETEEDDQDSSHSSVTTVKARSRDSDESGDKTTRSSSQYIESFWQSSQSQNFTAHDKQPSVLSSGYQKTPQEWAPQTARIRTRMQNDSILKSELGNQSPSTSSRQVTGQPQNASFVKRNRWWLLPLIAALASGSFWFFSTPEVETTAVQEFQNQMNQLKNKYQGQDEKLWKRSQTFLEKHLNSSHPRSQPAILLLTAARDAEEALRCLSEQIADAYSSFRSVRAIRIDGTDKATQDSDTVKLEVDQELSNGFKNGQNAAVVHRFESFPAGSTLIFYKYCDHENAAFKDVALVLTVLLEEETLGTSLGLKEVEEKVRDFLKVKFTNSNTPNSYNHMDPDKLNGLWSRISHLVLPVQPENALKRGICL
Assay [10] deals with Alpha-bungarotoxin (Bungarus multicinctus) (UniProt P60615). Nature of the assay: compounds binding labelled alpha-BTX control protein – biochemical, small-molecule microarray, Alexa647 label, 635/667 nm fluorescence, artefact control for SMM control protein annotation, profiling panel (AID 1117). Particulars: alpha-BTX-A647 binding fluorescence, higher = more signal.
Chain of Alpha-bungarotoxin (Bungarus multicinctus) (P60615 whole entry, looked up): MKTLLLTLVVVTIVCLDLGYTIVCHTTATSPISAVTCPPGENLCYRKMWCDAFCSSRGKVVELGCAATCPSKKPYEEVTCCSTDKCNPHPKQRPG

Molecules are shown by their SMILES.

Chain of Left-right determination factor 2 (Homo sapiens) (O00292 whole entry, looked up): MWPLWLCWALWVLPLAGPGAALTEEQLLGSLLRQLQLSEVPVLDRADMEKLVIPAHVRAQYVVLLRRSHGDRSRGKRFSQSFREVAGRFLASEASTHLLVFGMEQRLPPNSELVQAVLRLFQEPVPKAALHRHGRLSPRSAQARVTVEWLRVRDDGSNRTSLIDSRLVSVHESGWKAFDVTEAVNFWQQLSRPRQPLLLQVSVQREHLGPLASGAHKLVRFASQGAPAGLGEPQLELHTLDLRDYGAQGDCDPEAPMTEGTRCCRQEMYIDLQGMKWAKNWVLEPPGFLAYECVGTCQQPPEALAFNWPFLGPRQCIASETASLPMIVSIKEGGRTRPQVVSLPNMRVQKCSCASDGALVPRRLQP

With `COCCCNC(=O)[C@]1(CCS(=O)(=O)c2ccccc2)N=C(c2ccc(OCCCO)cc2)O[C@@H]1c1ccccc1N=[N+]=[N-]`, the composite z-score in assay [1] is 1.23; in [3], -0.0904; in assay [4] it was 2.09; in assay [5], 0.893; in [6], 0.0988; in assay [7] it was 0.203. The composite z-score in [8] is 0.698; in assay [9], -0.342; in [10] it was 2.68. Also, the z-score in assay [2] was -0.562.

Turning to `C=CCC(OC(C)=O)[C@@H]1[C@@H](N(Cc2ccc(-c3cccc(C(F)(F)F)c3)o2)C(=O)c2ccc(-c3ccccc3)cc2)c2cc(OCCCO)ccc2N1C(=O)c1ccc2ccccc2n1` (stereo not given in full), the composite z-score in assay [1] was -0.252; in [3], -0.122; in [4], -0.227; in assay [5], 0.623; in assay [6] it was 0.0437; in assay [7], 0.112. The results for the composite z-score in assay [8], in assay [9] and in [10] were -0.139, -0.2 and -0.386, respectively. In assay [2], this compound had a z-score of 0.177.

Regarding `COc1ccc(-c2cc3c(c(CCc4ccccc4)n2)[Si](C(C)C)(C(C)C)OC3)cn1`, the composite z-score was -0.681 in assay [1]; 0.209 in assay [3]; -0.113 in [4]; 0.151 in assay [5]; -0.15 in assay [6]; -0.147 in assay [7]. Moreover, the composite z-score in [8] was -0.115; in [9], -0.0389; in assay [10], 0.104. Moreover, in assay [2], the z-score is -0.42.

As to `COc1ccc(C#Cc2ccc3c(c2)[C@]2(C(=O)N3)[C@H](c3ccc(O)cc3)N3[C@H](c4ccccc4)[C@H](c4ccccc4)OC(=O)[C@H]3[C@@H]2C(=O)O)cc1`, the composite z-score in [1] is 1.19; in assay [3] it was -0.172; in assay [4] it was 0.69; in [5], 0.805; in assay [6] it was 0.0293; in [7], -0.315. Further, the composite z-score in assay [8] is 1.49; in [9], 0.684; in [10] it was -0.0251. The same compound showed a z-score in assay [2] of -0.327.

Take `O=C(NCc1ccccc1)[C@@H]1c2ccccc2C(=O)N(Cc2ccccc2C(F)(F)F)[C@H]1c1ccc(CO)cc1`: the composite z-score in assay [1] is 0.966; in assay [3], -0.948; in [4], -0.526; in assay [5], -0.317; in [6], -0.252; in assay [7] it was -0.419. In addition, the composite z-score is -0.383 in assay [8], -0.934 in assay [9] and -0.166 in [10]. Moreover, the z-score in assay [2] came out at 0.129.

Regarding `CN(C)c1ccc(C(O)C2C=CC3C(=O)N(c4ccccc4)C(=O)C3N2Nc2ccc([N+](=O)[O-])cc2)cc1` (stereo not given), the composite z-score is 1.37 in [1]; -0.162 in assay [3]; 0.603 in assay [4]; -0.534 in [5]; 0.0809 in assay [6]; 0.0697 in [7]. In addition, the composite z-score came to 0.638 in [8], 0.926 in [9] and 1.46 in assay [10]. In assay [2], this compound returned a z-score of -1.52.

For `[N-]=[N+]=NCc1ccccc1C[C@@]1(C(=O)N2CCCCC2)N=C(c2ccc(OCCCO)cc2)O[C@@H]1c1ccccc1`, the composite z-score was 0.785 in assay [1]; -1.01 in [3]; 1.28 in assay [4]; 0.958 in [5]; 0.0141 in assay [6]; -0.325 in assay [7]. The composite z-score in [8] was 0.46; in assay [9], 2.15; in assay [10], 1. The compound also had a z-score in [2] of -3.35.

`O=C1C=C(c2ccccc2)C(=O)c2ccc([C@H]3Oc4ccccc4S(=O)(=O)N4CCC[C@@H]34)cc21`: the composite z-score in assay [1] was -1.08; in [3], -0.272; in [4], -0.623; in [5], -0.351; in [6], -0.172; in [7] it was -0.117. Also, the composite z-score in assay [8] is -0.23; in [9], -0.239; in assay [10] it was -0.0257. In addition, the z-score in [2] is -4.28.

For `COC(=O)[C@@]1(Cc2ccc(OC)cc2)[C@H]2c3cc(C(=O)N(C)C)n(CCO)c3C[C@H]2CN1C(=O)c1ccccc1`, the composite z-score in assay [1] was -0.317; in [3] it was -0.511; in [4], 1.67; in assay [5], 1.1; in [6], -0.0398; in [7] it was 0.0044. Besides, the results for the composite z-score in assay [8], in [9] and in assay [10] were -0.426, 3.28 and 1.18, respectively. The same compound registered a z-score in [2] of -0.441.

Regarding `COCCCNC(=O)[C@@]1(Cc2ccccc2N=[N+]=[N-])N=C(c2ccc(OCCCO)cc2)O[C@H]1c1ccccc1`, the composite z-score in assay [1] was 1.41; in [3] it was -0.394; in [4], 0.906; in assay [5] it was -0.257; in assay [6], 0.269; in assay [7], 0.142. Besides, the results for the composite z-score in assay [8], in assay [9] and in assay [10] were 1.76, 1.63 and 0.643, respectively. This compound registered a z-score in assay [2] of -1.54.

With `C=C(/C(=C/C[C@H](OC(=O)c1ccncc1)c1ccc(CO)o1)c1cc(C(=O)OC)ccc1OC)C(C)C`, the composite z-score in [1] was 1.31; in assay [3], 0.34; in assay [4] it was -0.0383; in assay [5], -0.748; in assay [6], 0.0037; in [7], 0.235. The composite z-score in assay [8] is -0.0247; in assay [9], 0.602; in assay [10] it was 0.0818. In [2], this compound returned a z-score of -0.706.

As to `COc1ccc([Si](C)(C)[C@@H]2[C@@H](CC(=O)N(CCO)Cc3ccccc3)O[C@]3(C(=O)N(Cc4cccc(N5C(=O)c6cccc7cccc5c67)c4)c4ccccc43)[C@H]2C)cc1`, the composite z-score was -0.726 in assay [1]; 0.882 in assay [3]; 0.222 in [4]; 0.234 in assay [5]; -0.1 in assay [6]; -0.209 in assay [7]. Also, the composite z-score in [8] was -0.424; in assay [9], 0.566; in assay [10] it was 0.389. In [2], this compound yielded a z-score of -3.94.

`COC(=O)[C@@]1(Cc2ccccc2)[C@@H]2C(=CC(=O)[C@H]2CC(=O)C(=O)N(C)C)CN1C(=O)c1ccccc1`: the composite z-score in assay [1] amounted to 0.883; in assay [3], 0.25; in assay [4], 1.31; in [5], 0.477; in [6], 0.188; in assay [7], 0.21. The values for the composite z-score in assay [8], in assay [9] and in assay [10] were 1.46, 0.275 and 0.409, respectively. In assay [2], this compound came in with a z-score of -2.36.

As to `COC(=O)C1=CC(CCCO)=CC(C2CC2)N(C)C=C1C(=O)OC` (stereo not given), the composite z-score in assay [1] is -0.105; in [3], -0.087; in assay [4], 0.727; in assay [5], 0.295; in [6], -0.184; in [7], 0.449. In addition, the figures for the composite z-score in assay [8], in assay [9] and in assay [10] were -0.328, 1.03 and -0.24, respectively. In addition, the z-score in assay [2] is -0.902.

On to `C=CCC(OC(C)=O)[C@@H]1[C@@H](N(Cc2cccc3ccccc23)C(=O)c2cccc3ccccc23)c2cc(OCCCO)ccc2N1C(=O)c1ccc(-c2ccccc2)cc1` (stereo not given in full), for which the composite z-score was -0.0699 in assay [1]; 0.79 in [3]; 0.0898 in assay [4]; 0.766 in [5]; 0.0229 in assay [6]; -0.117 in assay [7]. Also, the composite z-score in [8] was -0.215; in assay [9] it was 0.197; in assay [10] it was -0.574. Further, in assay [2], the z-score was -0.599.
